Reference: PubChem BioAssay AID1745849 (National Center for Advancing Translational Sciences (NCATS), 2022)
The campaign covered roughly 2,100 compounds. About 320 (15%) were called active. About 52% were inconclusive and are not listed. This is one part of the list. A number with no mark means an inactive call. Calls follow the shape of the dose curve; as a rule, active = well fitted cell-killing curve with a large enough effect; inconclusive = small, poorly fitted or top-dose-only effect, or effect the other way; inactive = flat fitted curve, though single readings scatter.

Experiment: Viability Counterscreen for CMV-Luciferase Assay of Inhibitors of ATXN expression; also: nearly all actives have a fitted effect of over 55% in size
Conditions: HEK-293 CMV-luciferase cells viability, protease fluorescence, 24 h; series mostly up to 57.5 µM
Excerpt: PI: Daniel Scoles Ph.D. University of Utah School of Medicine, Salt Lake City, Utah MLPCN Grant: NS073009 Spinocerebellar ataxia type 2 (SCA2) is a multisystem neurodegenerative disease caused by a dominantly acting mutation leading to expansion of a polyQ domain in the ataxin-2 protein (ATXN2). SCA2 patients develop progressive ataxia and later lose function in other neuronal systems. Prominent parkinsonian signs develop in some patients. Like many neurodegenerative disorders, no symptomatic or disease-modifying treatments are known. The primary objective of the proposed research is to identify compounds inhibiting ATXN2 expression and to test them for efficacy in SCA2 mouse models. We have developed a cell-based assay paired with an in vivo mouse model using identical luciferase expression constructs. This approach takes advantage of an ATXN2-luciferase transgene, with the luciferase gene flanked by the upstream and downstream portions of the ATXN2 gene. Here we describe a 5-7 dose quantitative high thoroughput screen (qHTS) for compounds lowering ATXN2 expression. We screened the NIH Molecular Libraries Small Molecule Repository (MLSMR) and NCGC's mechanistically annotated (MIPE) and drug repurposing (NPC) collections of compounds for lowering expression of an ATXN2-luciferase reporter in HEK-293 cells. The assay is a multiplexed cell viability assay to ensure target reduction in the absence of cytotoxicity. Secondary qHTS assays included a CMV-luciferase reporter expressed in HEK-293 cells as well as a biochemical assay using recombinant luciferase to detect inhibitors of the reporter enzyme. Compounds that inhibit ATXN2 expression but is not cytotoxic were selected for confirmatory and secondary screens.
PROTOCOL TABLE (as described by Inglese J, Shamu CE and Guy RK. 2007) SEQUENCE No. (e.g., 1, 2, 3, etc.); […] (e.g., Cells, Incubation, Reagent, etc.); VALUE; DESCRIPTION. 1; Cells; 4 uL; white, solid bottom, 1536-well Greiner assay plate. 2; Incubation; 2 hr; 37 degree C in 5% humidified CO2. 3; Compounds; 23 nL; Kalypsis pintool (Wako USA) equipped with a 1536-well pin head. 4; Incubation; 24 hr; 37 degree C in 5% humidfified CO2. 5; Reagent; 1 uL; Gly-Phe-7-Amino-4-trifluoromethylcoumarin. 6; Incubation; 30 min; 37 degree C in 5% humidfified CO2. 7; Detection; Fluorescence; Viewlux plate reader (PerkinElmer). 8; Reagent; 3 uL; SteadyGlo luciferase solution (Promega). 9; Incubation; 5 min; room temperature. 10; Detection; Luminescence; ViewLux plate reader (PerkinElmer). NOTES (numbers refer to Sequence numbers above) 1. HEK-293 cells expressing CMV-luciferase reporter (designated as SC cells) were suspended in phenol-red free DMEM and dispensed in assay plates using a Multidrop Combi dispenser (Thermo Fisher Scientific). 2. Assay plates were incubated. Evaporation was prevented by covering assay plates with metal lids containing holes to allow gas diffusion. 3. Compounds were added in a dose response manner with the final concentrations of 57, 11.4, 2.28, 0.46, 0.091, 0.018, 0.0037 uM. Vehicle-only plates, with DMSO being pin-transferred to columns 5-48, were inserted uniformly at the beginning and the end of each library to monitor and record any shifts in assay performance. 5. 125 uM Gly-Phe-7-Amino-4-trifluoromethylcoumarin (MP Biomedicals) working concentration was used at a final concentration of 25 uM. 7. To assess cell viability; the assay plates were read using the ViewLux high-throughput CCD imager (PerkinElmer), wherein single end-point fluorescence measurement was acquired (excitation 405/10; emission 540/25 nm). 8. Detection reagent SteadyGlo Luciferase (Promega) was added to the assay plate. 10. Luminescence is then measured on the ViewLux imager equipped with a clear emission filter using a 2 sec exposure. […]
% is scaled to controls: 0 for no effect and ±100 for the full control effect; potency is read from the fitted curve at half-maximal effect.

| SMILES | Potency | activity change, negative = cytotoxicity |
| --- | --- | --- |
| CCCCCCC(=O)N/N=C/c1c(O)n(CCCC)c(=S)[nH]c1=O | inactive | – |
| CC(C)CNc1c2c(nc3ccccc13)CCC2 | – | -29.7% [at 11.4 µM] |
| CCC(C)(O)C(=O)OC1C(=O)OC2CC3C(C)=CC(=O)C(O)C3(C)C3C4(O)OCC23C1C(C)C4O (configuration not stated) | 0.316 µM (active) | – |
| CC[C@@]1(O)C(=O)OCc2c1cc1n(c2=O)Cc2cc3c(NC(=O)CN)cccc3nc2-1 | – | 25.7% [at 11.4 µM] |
| CC1OC(OC2C(O)CC(OC3C(O)CC(OC4CCC5(C)C(CCC6C5CCC5(C)C(C7=CC(=O)OC7)C(O)CC65O)C4)OC3C)OC2C)CC(O)C1O (configuration not stated) | 0.251 µM (active) | – |
| COc1cccc2c1C(=O)c1c(O)c3c(c(O)c1C2=O)CC(O)(C(C)=NO)CC3OC1CC(N)C(O)C(C)O1 (configuration not stated) | 14.1 µM (active) | – |
| C[C@]12CCC3C(CCC4=CC(O)CC[C@@]43/C=N/O)C1(O)CCC2C1=CC(=O)OC1 (some centres not stated) | 1.41 µM (active) | – |
| C[C@@H]1O[C@@H](O[C@@H]2C=C3CC[C@@H]4C(CC[C@]5(C)[C@@H](c6ccc(=O)oc6)CC[C@]45O)[C@@]3(C)CC2)[C@H](O)[C@H](O)[C@H]1O (some centres not stated) | 8.91 µM (active) | – |
| CC(=NCCc1c[nH]c2ccccc12)c1c(O)n(Cc2ccccc2)c(=O)[nH]c1=O | inactive | – |
| COC(=O)C(O)(c1ccc(NC(=S)NC(=O)c2ccc(Cl)cc2Cl)c(C)c1)C(F)(F)F (configuration not stated) | – | 1.53% [at 11.4 µM] |
| CC12CCC3C(CCC4(O)CC(O)CCC34C=NO)C1(O)CCC2C1=COC(=O)C1 (configuration not stated) | 0.891 µM (active) | – |
| Oc1c(Cl)cccc1Cc1cc(Cl)cc(Cl)c1O | 15.8 µM (active) | – |
| C1=NCCc2c1[nH]c1ccccc21 | – | 1.29% [at 11.4 µM] |
| CC12CCC(O)CC1CCC1C2CCC2(C)C(C3=CC(=O)OC3)C(O)CC12O (configuration not stated) | 7.94 µM (active) | – |
| COc1ccc(CC2NCC(O)C2OC(C)=O)cc1 (configuration not stated) | 0.282 µM (active) | – |
| COC12C(COC(N)=O)C3=C(C(=O)C(C)=C(N)C3=O)N1CC1C2N1C (configuration not stated) | 12.6 µM (active) | – |
| N[C@@H](Cc1ccc(N(CCCl)CCCl)cc1)C(=O)O | 12.6 µM (active) | – |
| c1ccc2sc(N3CCNCC3)nc2c1 | inactive | – |
| CC(C)(C)n1nnnc1C(CCc1ccccc1)N1CCC(n2c(=O)[nH]c3ccccc32)CC1 (configuration not stated) | 20 µM (active) | – |
| COC(=O)c1nc(-c2ccc3c(n2)C(=O)C(N)=C(OC)C3=O)c(N)c(-c2ccc(OC)c(OC)c2O)c1C | 20 µM (active) | – |
| C[C@H]1CCC[C@@H](O)CCC/C=C/c2cc(O)cc(O)c2C(=O)O1 | 1.58 µM (active) | – |
| COc1ccc(CCNCc2ccc(F)cc2)cc1OC | – | -21.2% [at 11.4 µM] |
| O=C(CSC1c2ccccc2-c2ccccc21)N/N=C/c1ccccc1O | 3.55 µM (active) | – |
| O=C(NN=Cc1ccc(N(CCCl)CCCl)cc1)c1cc(=O)[nH]c(=O)[nH]1 | inactive | – |
| O=C1NC(=O)N(CCc2ccc(F)cc2)C(=O)/C1=C/C=C/c1ccccc1 | 7.94 µM (active) | – |
| C[C@H]1[C@@H](OS(=O)(=O)O)C[C@@H]2C[C@H]([C@@H](O)c3cc(=O)[nH]c(=O)[nH]3)NC3=NC[C@H]1N32 | 12.6 µM (active) | – |

| SMILES | Potency | activity change, negative = cytotoxicity |
| --- | --- | --- |
| CC(=O)OC1CC2(O)C3CCC4CC(O)CCC4(C)C3CCC2(C)C1C1=CC(=O)OC1 (configuration not stated) | 0.501 µM (active) | – |
| CCCCCOc1ccc(C)cc1CN(CCCl)CCCl | 22.4 µM (active) | – |
| Cc1ccc(-c2nc(N(C)C3CCN(C)CC3)c3ccccc3n2)cc1 | inactive | – |
| COC1C(O)C(C)OC(OC2C(Oc3cccc4c(O)c5c(=O)oc6ccc(C)c7c(=O)oc(c34)c5c67)OC(C)C(O)C2O)C1O (configuration not stated) | – | 7.77% [at 11.4 µM] |
| C[C@H]1CCC[C@H](O)CCCCCc2cc(O)cc(O)c2C(=O)O1 | – | -5.55% [at 11.4 µM] |
| O=C(Nc1ccc(OC(=O)N2CCCCC2)cc1)N1CCOCC1 | inactive | – |
| CSCCC(c1nnnn1-c1c(C)cccc1C)N1CCC2(CC1)C(=O)NCN2c1ccccc1 (configuration not stated) | 28.2 µM (active) | – |
| CCC1(OC(=O)CN)C(=O)OCc2c1cc1n(c2=O)Cc2cc3ccccc3nc2-1 (configuration not stated) | – | 14.6% [at 11.4 µM] |
| C[C@@H]1C[C@@H]([C@H](O)CC2CC(=O)NC(=O)C2)C(=O)[C@@H](C)C1 | 1.78 µM (active) | – |
| CCCCN=C[C@]12CCC(O)CC1(O)CCC1[C@@H]2CC[C@]2(C)[C@H](C3C=CC(=O)O3)CCC12O (some centres not stated) | 1.78 µM (active) | – |
| CCC(C)N1C(=O)/C(=C\c2cnc(N(C)C)nc2)C(=O)NC1=S (configuration not stated) | inactive | – |
| CCCCCCC(=O)N/N=C/c1c(O)n(CCc2ccccc2)c(=O)[nH]c1=O | 8.91 µM (active) | – |
| O=c1[nH]c2ccccc2n1C1CCN(C(CCc2ccccc2)c2nnnn2C2CCCC2)CC1 (configuration not stated) | 11.2 µM (active) | – |
| COc1ccc(CC2C(=O)NC(C)C(=O)N(C)C3C(=O)N(C)C(Cc4ccc(O)c(c4)Oc4ccc(cc4)C3O)C(=O)NC(C)C(=O)NC(C)C(=O)N2C)cc1 (configuration not stated) | 0.355 µM (active) | – |
| C=CCCC[C@@H]1OC(=O)CNC(=O)C([C@@H](C)CC)NC(=O)[C@@H]2CCCN2C(=O)C([C@@H](C)CC)OC(=O)[C@H](Cc2ccccc2)N(C)C(=O)[C@H](C(C)C)NC(=O)C1(C)C (some centres not stated) | 3.55 µM (active) | – |
| O=C1NC(=O)C2(CCCc3ccc(N(CCCl)CCCl)cc32)N1 (configuration not stated) | 11.2 µM (active) | – |
| CN1C2CCC1/C(=C/c1ccccn1)C(=O)/C2=C\c1ccccn1 | 0.708 µM (active) | – |
| c1ccc(CNc2c3c(nc4ccccc24)CCC3)cc1 | inactive | – |
| CN1C(=O)NC(=O)/C(=C\C=C\c2ccccc2[N+](=O)[O-])C1=O | 7.94 µM (active) | – |
| C[C@]12CC[C@H](O)C[C@H]1CC[C@@H]1[C@@H]2CC[C@]2(C)[C@@H](C3=CC(=O)OC3)CC[C@]12O | 0.794 µM (active) | – |
| Cc1ccc(/C=C2\C(=O)NC(=S)N(c3ccccc3F)C2=O)s1 | 3.98 µM (active) | – |
| O=[N+]([O-])c1oc2ccc3ccccc3c2c1CCO | 20 µM (active) | – |
| CC1CC(C)CC(C)C(O)C(C#N)=CC=CCC(C2CCCC2C(=O)O)OC(=O)CC(O)C(C)C1 (configuration not stated) | 0.398 µM (active) | – |
| CCCCCn1c(=O)c(C(=O)NCc2ccccn2)c(O)c2ccccc21 | – | -15.5% [at 11.4 µM] |
| Cc1cccc(C)c1-n1nnnc1C(c1cc2ccccc2o1)N1CCC(n2c(=O)[nH]c3ccccc32)CC1 (configuration not stated) | 7.94 µM (active) | – |
| COc1ccc2c(c1)C(c1ccc(N(CCCl)CCCl)cc1)=NCC2 | inactive | – |
